This is an account of results in PubChem BioAssay (Tox21).

Inconclusive results are not listed. Activity calls are given as the source filed them. Calls follow the shape of the dose curve; as a rule, active = well fitted activation curve with a large enough effect in the repeat runs; inconclusive = weak or mixed curves; inactive = no such curve, though single readings can be large or run the other way.
% is scaled to controls: 0 for no effect and ±100 for the full control effect; potency is read from the fitted curve at half-maximal effect.

For the test, the target named is Aryl hydrocarbon receptor (Homo sapiens) (UniProt P35869). Put plainly: qHTS assay to identify small molecule that activate the aryl hydrocarbon receptor (AhR) signaling pathway (AID 743085). Also: nearly all actives have a fitted effect of over 15% in size.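 As to activation: HG2L7.5c1 human HepG2 liver cells with stably integrated DRE-driven firefly reporter.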 Conditions: HepG2 AhR-luc (HG2L7.5c1), luciferase, 24 h; series mostly up to 70.3 µM; activation: at the top concentration. The text has this: U.S. Tox21 Program National Center for Advancing Translational Sciences [NCATS] NIH Chemical Genomics Center [NCGC] U.S. Environmental Protection Agency [EPA] National Institutes of Environmental Health Sciences [NIEHS] National Toxicology Program [NTP] U.S. Food and Drug Administration [FDA] Tox21 Assay overview: The Aryl hydrocarbon Receptor (AhR), a member of the family of basic helix-loop-helix transcription factors, is crucial to adaptive responses to environmental changes. AhR mediates cellular responses to environmental pollutants such as aromatic hydrocarbons through induction of phase I and II enzymes but also interacts with other nuclear receptor signaling pathways. A cell based HepG2-AhR-luc assay (HG2L7.5c1 cell line, developed by Dr. Michael S. Denison, University of California at Davis, was used to assess the activation of AhR. HepG2 (human hepatocellular carcinoma) cells were stably transfected with an Ah receptor-responsive firefly luciferase reporter gene plasmid containing 20 dioxin responsive elements and luciferase reporter gene. Increased luciferase activity can be used to identify the compounds that induce AhR activation.
Chain of Aryl hydrocarbon receptor (Homo sapiens) (P35869 whole entry, looked up): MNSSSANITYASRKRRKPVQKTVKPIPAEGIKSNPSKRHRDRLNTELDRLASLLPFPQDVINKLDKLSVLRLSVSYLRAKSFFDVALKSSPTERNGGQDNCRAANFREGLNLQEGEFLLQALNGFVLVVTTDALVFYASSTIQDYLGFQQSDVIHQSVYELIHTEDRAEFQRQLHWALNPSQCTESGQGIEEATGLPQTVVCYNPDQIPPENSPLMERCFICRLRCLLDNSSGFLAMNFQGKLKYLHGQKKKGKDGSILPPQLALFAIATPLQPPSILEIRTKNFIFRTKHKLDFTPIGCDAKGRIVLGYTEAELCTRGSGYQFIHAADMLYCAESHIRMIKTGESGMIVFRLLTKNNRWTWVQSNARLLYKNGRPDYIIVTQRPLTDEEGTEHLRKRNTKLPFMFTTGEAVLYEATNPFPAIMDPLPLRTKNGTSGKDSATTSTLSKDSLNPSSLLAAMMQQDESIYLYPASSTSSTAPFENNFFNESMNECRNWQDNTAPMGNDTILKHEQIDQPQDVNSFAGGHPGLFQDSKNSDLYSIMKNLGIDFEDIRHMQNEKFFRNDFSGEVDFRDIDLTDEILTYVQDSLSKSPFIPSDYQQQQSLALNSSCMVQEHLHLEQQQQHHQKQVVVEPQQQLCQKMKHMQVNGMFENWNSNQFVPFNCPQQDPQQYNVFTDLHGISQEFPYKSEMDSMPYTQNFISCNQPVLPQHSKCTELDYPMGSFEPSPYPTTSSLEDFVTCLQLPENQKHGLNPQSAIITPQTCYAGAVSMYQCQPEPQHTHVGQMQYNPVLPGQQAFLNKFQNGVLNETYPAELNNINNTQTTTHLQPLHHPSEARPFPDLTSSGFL
Tox21 Assay Protocol Summary: 4000 cells in 5 uL/well were dispensed into white wall/solid bottom 1536-well plates using a Multidrop Combi (Thermo Fisher Scientific Inc., Waltham, MA) dispenser. After the assay plates were incubated at 37C for 5 h, 23 nL of compound or DMSO vehicle was transferred to the assay plates by a pintool station (Kalypsys, San Diego, CA). The plates were incubated at 37C for 24 hr. After 1 ul/well of CellTiter-Fluor reagent (Promega, Madison, WI) was added into the assay plates using a Flying Reagent Dispenser (FRD) (Aurora Discovery, CA), the assay plates were incubated at 37C for 30 min. The fluorescence intensity in the plates was measured using a ViewLux plate reader (PerkinElmer, Shelton, CT), followed by the addition of 4 uL of ONE-Glo Luciferase Assay reagent (Promega) using an FRD (Aurora Discovery). After the assay plates were incubated at room temperature for 30 min, luminescence intensity was measured using a ViewLux plate reader (Perkin Elmer).
For the compound `Cc1nccn1-c1ccc(Sc2cccc(C3(C(N)=O)CCOCC3)c2)cc1`, the “activation” value is -4.45% (inactive).

For `O=C(N/N=C/c1ccc([N+](=O)[O-])o1)c1ccc(O)cc1`, the “activation” value was -13.6% [at 32.5 µM] (inactive).

Turning to `C=CCOC(=O)/C=C\C(=O)OCC=C`, the “activation” value was 1.42% [at 95 µM] (inactive).

Consider `COC(=O)Nc1nc2ccc(C(=O)c3cccs3)cc2[nH]1`, for which the Potency was 3.76 µM (active).

As to `O=C(O)Cc1ccc(-c2ccccc2)cc1`, the “activation” value is -0.264% [at 32.5 µM] (inactive).

Consider `Cc1cc(O)c(C(C)C)cc1Cl`, for which the Potency entry is “inactive”.

With `Nc1nccs1`, the Potency result was “inactive”.

`CCOC(=O)c1ccccc1C`: the “activation” value is -0.434% (inactive).

In the case of `C[Si](NC1CCCCC1)(NC1CCCCC1)NC1CCCCC1`, the “activation” value is -0.235% (inactive).

For the compound `CCCCCC=CCC=CCCCCCCCC(=O)OCC`, the “activation” value was 0.737% (inactive).

As for `CC(=O)CC(c1ccc([N+](=O)[O-])cc1)c1c(O)c2ccccc2oc1=O` (stereo not given), the “activation” value is -0.145% [at 32.5 µM] (inactive).

For `ON(Cc1ccccc1)Cc1ccccc1`, the “activation” value is 1.97% (inactive).

On to `Cc1nc2ccccc2s1`, for which the “activation” value was 0.387% [at 95 µM] (inactive).

As for `CC(C)CCCCCOC(=O)CCCCC(=O)OCCCCCC(C)C`, the “activation” value was -0.224% (inactive).

For `O=C(Nc1ccc([N+](=O)[O-])cc1)Nc1ccc([N+](=O)[O-])cc1`, the “activation” value is 0.518% (inactive).

Regarding `Cc1ccnc2ccccc12`, the “activation” value is 4.37% (inactive).

Consider `COCCOC(=O)C1=C(C)NC(C)=C(C(=O)OC/C=C/c2ccccc2)C1c1cccc([N+](=O)[O-])c1` (stereo not given), for which the Potency is 0.944 µM (active).

For `COc1cc2ncnc(Nc3ccc(F)c(Cl)c3)c2cc1OCCCN1CCOCC1`, the Potency was 15 µM (active).

`CCc1cccc(N(C)C(N)=Nc2cccc3ccccc23)c1`: the “activation” value is 7.75% (inactive).

As for `N#C/C(=C1\SCC(c2ccccc2Cl)S1)n1ccnc1` (stereo not given), the Potency is 7.5 µM (active).

With `CC(C)(CCl)c1ccccc1`, the “activation” value is -0.377% (inactive).

As for `Nc1ccc(S(=O)(=O)O)c(N)c1`, the “activation” value was -1.2% (inactive).

`C/C=C/C=C/CCCCCCCO`: the “activation” value is -0.819% (inactive).

For `CC(=O)[C@H]1CC[C@H]2[C@@H]3C[C@H](C)C4=CC(=O)CC[C@]4(C)[C@H]3[C@@H](O)C[C@]12C`, the “activation” value is 4.23% [at 32.5 µM] (inactive).

As to `O=C(CCC1CCN(Cc2ccccc2)CC1)c1ccc2c(c1)NCCCC2`, the Potency was 23.7 µM (active).

Consider `Fc1ccccc1[C@@H](F)COC1CCC(Nc2ncnc3[nH]ncc23)CC1` (stereo not given in full), for which the “activation” value is 0.284% (inactive).

With `Cc1ccccc1N1C(=O)c2cc(S(N)(=O)=O)c(Cl)cc2NC1C` (stereo not given), the Potency entry was “inactive”.

Turning to `c1cnc2c(n1)CCCC2`, the “activation” value was 2.6% (inactive).

On to `C=C(C)C(=O)OCCOC(=O)CC(C)=O`, for which the “activation” value is -0.727% (inactive).

In the case of `CC(C)OCC1CO1` (stereo not given), the “activation” value is -0.0268% (inactive).

On to `CCC(C)(O)CCC=C(C)C` (stereo not given), for which the “activation” value was 0.948% (inactive).

Consider `CCOC(=O)[C@@H](C)Oc1ccc(Oc2nc3ccc(Cl)cc3o2)cc1`, for which the “activation” value was 3.8% (inactive).

For the compound `CN1CCN(CCCN2c3ccccc3Sc3ccc(S(=O)(=O)N(C)C)cc32)CC1`, the “activation” value was -0.54% [at 32.5 µM] (inactive).

Take `CCOC(=O)/C=C/C(=O)O`: the “activation” value was -1.36% (inactive).

With `CSc1ccc(Oc2ccc(S(N)(=O)=O)cc2CN(C)C)cc1C`, the “activation” value was 1.56% (inactive).

For the compound `CC(CCO)CCc1ccccc1` (stereo not given), the “activation” value is -0.343% (inactive).

With `CCC(C)=O`, the “activation” value is -1.67% (inactive).

Take `CCCCC/C(=C\c1ccccc1)CO`: the “activation” value is 0.264% [at 95 µM] (inactive).

On to `OCC1CC=CCC1` (stereo not given), for which the “activation” value is 0.641% (inactive).

`Cc1cc(OI)c(C(C)C)cc1-c1cc(C(C)C)c(OI)cc1C`: the “activation” value was 2.99% (inactive).
